Measured values: PubChem BioAssay (NCATS)
Inconclusive results are not listed. A number with no mark means an inactive call. The source made the active and inactive calls. The call rests on the fitted dose curve; in most records, active means well fitted cell-killing curve with a large enough effect; inconclusive means small, poorly fitted or top-dose-only effect; inactive means flat fitted curve, though single readings scatter.

Test: Cell Viability - LYMP2-019 (AID 973);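 further: 0% = DMSO alone and full effect = 92 µM tetraoctylammonium bromide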
Settings: LYMP2-019 lymphoblastoid cell line viability; series mostly up to 92.2 µM; activity change, negative = cytotoxicity: at the top concentration
Outline: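 qHTS, 1536-well; 2500 cells/well; 5 hr pre-incubation, 24 hr compound exposure, 37 C; CellTiter-Glo added, 30 min RT; luminescence read; AC50 via standard Hill equation.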
Further: nearly all actives have a fitted effect of over 55% in size.

Structure (SMILES)	activity change, negative = cytotoxicity [%]	Potency
Brc1ccccc1	-25.2	
CCOP(=S)(OCC)SCSC(C)(C)C	-4.55	
CCSC(=O)Cl	-3.32	
Cc1cccc([N+](=O)[O-])c1	-4.41	
Nc1c(Cl)c(Cl)nc(C(=O)O)c1Cl	-5.42	
CC(C)(C)OOC(C)(C)C	-12.9	
C=C(C)C(=O)OCC1CO1 (stereo unspecified)	-6.69	
Cc1ccc([N+](=O)[O-])cc1C	1.29	
O=[N+]([O-])c1ccc(Cl)c(Cl)c1	-14.3	
C=CC(=C)C	6.86	
Cc1ccc2ccccc2c1	-6.53	
Nc1ccccc1Cl	-0.472	
Clc1ccc2ccccc2c1	-10.2	
[O-][Br+2]([O-])O		inactive
Clc1nc(Cl)nc(Nc2ccccc2Cl)n1	1.19	
OCC1CO1 (stereo unspecified)	2.41	
C=CCOC(=O)c1ccccc1N	-0.688	
C=CC(N)=O		inactive
CC(C)(c1ccccc1)c1ccc(O)cc1	-12.5	

Structure (SMILES)	activity change, negative = cytotoxicity [%]	Potency
CCN(CC)c1ccccc1	3.17	
S=C=Nc1cccc2ccccc12	-11.2	
N#CCCCl		inactive
O=NN(CCO)CCO	-8.41	
Cc1ccccc1N		inactive
C=CCOC(C)=O	1.24	
CCCC(=O)Cl	1.3	
NC(=S)Nc1ccccc1		inactive
O=C(Cl)/C=C/C(=O)Cl	-5.88	
C=C(Cl)Cl	-12	
COc1ccc(C=O)cc1OC	-6.82	
C=CC(=O)OCC	0.352	
c1nc[nH]n1	-6.81	
c1ccc2c(c1)CCCC2	2.66	
CCCSC(=O)Cl	1.68	
Clc1cccc(C(Cl)(Cl)Cl)n1	0.975	
O=NN(c1ccccc1)c1ccccc1	-7.15	
C1CCC2CCCCC2C1 (stereo unspecified)	-4.9	
CC(O)CCl (stereo unspecified)	2.61	

Test: Cell Viability - LYMP2-021 (AID 974);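 further: compound exposure lasts 24 hours at 37 °C; on the % scale 0 is the no-effect control and ±100 the full control effect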
Settings: LYMP2-021 lymphoblastoid cells viability; series mostly up to 92.2 µM; activity change, negative = cytotoxicity: at the top concentration
Outline: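 ATP luminescence (CellTiter-Glo, 30 min RT) after 24 h compound exposure at 37 C; 2500 human lymphoblastoid cells/well, 5 h settle beforehand. Cytotoxicity = concentration-dependent ATP drop, AC50 by Hill fit.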

Structure (SMILES)	activity change, negative = cytotoxicity [%]	Potency
Brc1ccccc1	-1.31	
CCOP(=S)(OCC)SCSC(C)(C)C	-1.5	
CCSC(=O)Cl	-2.2	
Cc1cccc([N+](=O)[O-])c1	-2.53	
Nc1c(Cl)c(Cl)nc(C(=O)O)c1Cl	-0.298	
CC(C)(C)OOC(C)(C)C	1.51	
C=C(C)C(=O)OCC1CO1 (stereo unspecified)	-2.5	
Cc1ccc([N+](=O)[O-])cc1C	-4.44	
O=[N+]([O-])c1ccc(Cl)c(Cl)c1	-6.45	
C=CC(=C)C	-4.04	
Cc1ccc2ccccc2c1	0.148	
Nc1ccccc1Cl	-1.94	
Clc1ccc2ccccc2c1	-6.49	
[O-][Br+2]([O-])O		inactive
Clc1nc(Cl)nc(Nc2ccccc2Cl)n1	-10.1	
OCC1CO1 (stereo unspecified)	-2.62	
C=CCOC(=O)c1ccccc1N	-3.46	
C=CC(N)=O		inactive
CC(C)(c1ccccc1)c1ccc(O)cc1	-5.56	

Structure (SMILES)	activity change, negative = cytotoxicity [%]	Potency
CCN(CC)c1ccccc1	0.301	
S=C=Nc1cccc2ccccc12	-15.4	
N#CCCCl		inactive
O=NN(CCO)CCO	-1.39	
Cc1ccccc1N		inactive
C=CCOC(C)=O	-6.76	
CCCC(=O)Cl	0.94	
NC(=S)Nc1ccccc1		inactive
O=C(Cl)/C=C/C(=O)Cl	-5.88	
C=C(Cl)Cl	2.4	
COc1ccc(C=O)cc1OC	-9.12	
C=CC(=O)OCC	-2.35	
c1nc[nH]n1	-1.73	
c1ccc2c(c1)CCCC2	-3.65	
CCCSC(=O)Cl	-3.91	
Clc1cccc(C(Cl)(Cl)Cl)n1	-0.296	
O=NN(c1ccccc1)c1ccccc1	-7.55	
C1CCC2CCCCC2C1 (stereo unspecified)	4.51	
CC(O)CCl (stereo unspecified)	0.608	
